A549 viability: kills or reduces viability of A549 cells in Nrf2 counter-screen; A549 ARE-Fluc cells, CellTiter-Fluor viability, 18-24 h; Potency, µM (top dose mostly 46 µM), hits mostly inhibitors; 390,000 compounds, 0.16% hits; AID 504648
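Cytotoxicity counterscreen: CellTiter-Fluor fluorescence was measured in A549 ARE_Fluc cells after 18-24 h of compound exposure in a concentration series. The subsequent BugLite luminescent read reports ARE-luciferase activity.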
mIDH1 inhibitor: blocks human mutant IDH1 R132H enzyme. 390,000 compounds, 0.093% hits. Potency, µM (series often up to 76.6 µM), most hits filed as inhibitors. AID 602179. IDH1-R132H enzyme, NADPH consumption, diaphorase/resazurin fluorescence. O75874; note: nearly all actives have a fitted effect of over 65% in size
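IDH1-R132H (0.5 ug/mL) preincubated 30 min with compound, then NADPH (0.016 mM) and alpha-KG (2 mM) added; 80 min at RT, pH 7.5. Remaining NADPH coupled via diaphorase/resazurin to fluorescence (540/590 nm); concentration-response curves normalized to no-enzyme control.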
Mito fusion yeast: mitochondrial division inhibition or fusion activation; S. cerevisiae fusion-defective mutant growth rescue, CellTiterGlo 48 h; 320,000 compounds, 0.23% hits; Potency, µM (top dose mostly 46.1 µM), usual class: activators; note: nearly all actives have a fitted effect of over 45% in size
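Temperature-sensitive fusion-defective S. cerevisiae (e.g. fzo1-1, mgm1-5) were grown with compound in YPEG medium (3% ethanol, 3% glycerol) for 48 hours at 37C. Growth rescue was measured as viability by CellTiterGlo luminescence after 10 minutes at ambient.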
TrxR1 substrate: is turned over as a substrate by rat TrxR1. O89049. purified TrxR1 substrate turnover, NADPH consumption readout. Potency, µM (top dose mostly 114 µM). 390,000 compounds, 0.01% hits. AID 588456; note: nearly all actives have a fitted effect of over 50% in size
Target sequence (O89049 whole entry, looked up): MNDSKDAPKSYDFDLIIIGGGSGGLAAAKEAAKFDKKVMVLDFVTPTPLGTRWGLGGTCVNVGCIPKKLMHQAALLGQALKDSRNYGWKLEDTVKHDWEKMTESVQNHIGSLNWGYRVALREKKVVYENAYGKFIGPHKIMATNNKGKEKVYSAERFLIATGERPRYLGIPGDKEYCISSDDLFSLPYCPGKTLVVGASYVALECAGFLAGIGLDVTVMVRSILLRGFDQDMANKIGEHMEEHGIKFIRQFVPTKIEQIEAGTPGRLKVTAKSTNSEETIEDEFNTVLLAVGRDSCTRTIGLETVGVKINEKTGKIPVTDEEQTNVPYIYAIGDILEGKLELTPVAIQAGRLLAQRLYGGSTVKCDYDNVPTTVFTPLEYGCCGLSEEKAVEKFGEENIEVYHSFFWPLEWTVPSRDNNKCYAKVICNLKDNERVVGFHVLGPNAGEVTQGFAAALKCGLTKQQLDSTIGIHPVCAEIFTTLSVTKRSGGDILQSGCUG
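Rat TrxR1, dispensed at 90 nM, was prereduced with 400 uM NADPH (final) for 5 min at ~22 deg C, then incubated with compound 15 min before 400 uM selenite. A first-read NADPH fluorescence drop versus no-compound background flagged substrates.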
Nrf2 block: inhibitors of Nrf2 signaling. A549 ARE-Fluc reporter, luciferase luminescence, 18-24 h. Potency, µM (top dose mostly 46 µM), usual class: inhibitors. 360,000 compounds, 2.1% hits. AID 504444; note: nearly all actives have a fitted effect of over 60% in size
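Reporter: ARE-Fluc in A549. Exposure: 18-24 h, 37 °C, 5% CO2, 5% FBS OPTI-MEM. Readouts: fluorescent cytotoxicity (CellTiter-Fluor), then luminescent Nrf2 signal after BugLite.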
rTrxR1 inhibitor: rat TrxR1 inhibition. O89049. recombinant rTrxR1, NADPH fluorescence consumption, selenite substrate. Potency, µM (titrated, usually from 114 µM), actives largely listed as inhibitors. 390,000 compounds, 1% hits. AID 588453; note: nearly all actives have a fitted effect of over 65% in size
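Rat TrxR1 (90 nM in the dispensed reagent) was pre-reduced with 400 uM NADPH for 5 min at room temperature, then incubated with compound for 15 min. After 400 uM selenite was added, NADPH fluorescence (Ex 340/Em 450 nm) was followed for 8 min.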
Numbers stand for hits. A selection: hits, their analogues and other compounds. The true share with any hit is near 3.1%. Calls come from the whole dose curve; as a rule, active = well fitted curve in the direction sought with a large enough effect; inconclusive = small, poorly fitted or top-dose-only effect, or another doubt; inactive = no such curve, though single readings can be large; an effect the other way counts as inactive or inconclusive.

Results for CCn1c2c(c(=O)n3ncc(C(=O)Nc4ccc(OC(F)(F)F)cc4)c13)CN(Cc1ccc(OC)cc1)CC2 ?
A549 viability: inactive; mIDH1 inhibitor: inactive; TrxR1 substrate: inactive; rTrxR1 inhibitor: inactive

How did CSc1nnc(-c2ccco2)c(-c2ccco2)n1 do in these assays?
A549 viability: inactive; mIDH1 inhibitor: inactive; Mito fusion yeast: inactive; TrxR1 substrate: inactive; Nrf2 block: inactive; rTrxR1 inhibitor: 16µM

What do the screens show for `O=C1C2C=CC=CC2=NC(=S)N1CCN1CCC(=C(c2ccc(F)cc2)c2ccc(F)cc2)CC1` (centres undefined)?
Mito fusion yeast: 5.8µM; TrxR1 substrate: inactive; rTrxR1 inhibitor: inactive

Results for O=C(CN1C(=O)NC2(CCCC2)C1=O)Nc1ccccc1C(F)(F)F ?
A549 viability: inactive; mIDH1 inhibitor: inactive; Mito fusion yeast: inactive; TrxR1 substrate: inactive; Nrf2 block: inactive; rTrxR1 inhibitor: inactive

What do the screens show for `Cc1ccc(CNC(=O)C(=O)NCC2OCCN2S(=O)(=O)c2ccc(Br)cc2)cc1` (centres undefined)?
A549 viability: inactive; mIDH1 inhibitor: inactive; Mito fusion yeast: inactive; TrxR1 substrate: inactive; Nrf2 block: 16.4µM; rTrxR1 inhibitor: inactive

Results for N=C1S/C(=C\c2ccc(-c3cccc(Cl)c3)o2)C(=O)N1c1nccs1 ?
A549 viability: inconclusive; mIDH1 inhibitor: inactive; Mito fusion yeast: inactive; TrxR1 substrate: inactive; Nrf2 block: 8.2µM; rTrxR1 inhibitor: inactive

What do the screens show for `COc1ccccc1OCC(=O)N(Cc1nc(-c2ccc(Cl)cc2)no1)C(C)C`?
A549 viability: inactive; mIDH1 inhibitor: inactive; Mito fusion yeast: inactive; TrxR1 substrate: inactive; Nrf2 block: inactive; rTrxR1 inhibitor: inactive

What do the screens show for `COc1ccc(C(O)c2nccc3cc(OC)c(OC)cc23)cc1OC` (centres undefined)?
A549 viability: inactive; mIDH1 inhibitor: inactive; Mito fusion yeast: inactive; TrxR1 substrate: inactive; Nrf2 block: 21µM; rTrxR1 inhibitor: inactive

Results for O=C(O)CCNc1ccc(NCCC(=O)O)c2c1C(=O)c1ccccc1C2=O ?
A549 viability: inactive; mIDH1 inhibitor: inactive; Mito fusion yeast: inactive; TrxR1 substrate: inactive; Nrf2 block: inconclusive; rTrxR1 inhibitor: inactive

How did Cn1nc([N+](=O)[O-])c(C(C#N)c2ccccn2)c(Cl)c1=O (centres undefined) do in these assays?
A549 viability: inconclusive; mIDH1 inhibitor: inactive; Mito fusion yeast: inactive; TrxR1 substrate: inactive; Nrf2 block: 12µM; rTrxR1 inhibitor: 2.8µM

How did CC(C)CNc1ncnc2c1cnn2Cc1ccccc1Cl do in these assays?
A549 viability: inactive; mIDH1 inhibitor: inactive; Mito fusion yeast: inactive; TrxR1 substrate: inactive; Nrf2 block: inactive; rTrxR1 inhibitor: inactive

What do the screens show for `COC(=O)CN1C(=O)S/C(=C/c2ccc(N3CCCCC3)o2)C1=O`?
mIDH1 inhibitor: inactive; Mito fusion yeast: inactive; TrxR1 substrate: inactive; Nrf2 block: inactive; rTrxR1 inhibitor: 3.5µM

What do the screens show for `C[C@H]1C(=O)N(S(=O)(=O)c2ccc([N+](=O)[O-])cc2)[C@H]1c1ccc(F)cc1`?
A549 viability: inactive; TrxR1 substrate: inactive; Nrf2 block: inactive; rTrxR1 inhibitor: inactive

Results for COc1ccc(OC)c(/C=C/c2c3ccccc3cc[n+]2C)c1 ?
TrxR1 substrate: inactive; rTrxR1 inhibitor: inactive

What do the screens show for `CCOc1ccc(CCN2C(=S)N([C@@H](CC(C)C)CN3CCCC3CN3C(=S)NC[C@@H]3Cc3ccc(O)cc3)C[C@@H]2Cc2ccccc2)cc1` (some centres undefined)?
A549 viability: inactive; mIDH1 inhibitor: inactive; TrxR1 substrate: inactive; Nrf2 block: inactive; rTrxR1 inhibitor: inactive

Results for CN(CC(=O)Nc1ccc(F)cc1)c1ccc(S(=O)(=O)N2CCCCC2)cc1[N+](=O)[O-] ?
A549 viability: inactive; mIDH1 inhibitor: inactive; Mito fusion yeast: inactive; TrxR1 substrate: inactive; Nrf2 block: 13µM; rTrxR1 inhibitor: inactive

What do the screens show for `Cc1ccnc(NC(c2cccnc2)c2ccc3cccnc3c2O)c1` (centres undefined)?
A549 viability: inactive; mIDH1 inhibitor: inactive; Mito fusion yeast: inactive; TrxR1 substrate: inactive; Nrf2 block: inactive; rTrxR1 inhibitor: 3.5µM

How did COc1ccc(-n2cnnc2SCC(=O)Nc2cc(S(=O)(=O)N3CCCCC3)ccc2C)cc1 do in these assays?
A549 viability: inactive; mIDH1 inhibitor: inactive; Mito fusion yeast: inactive; TrxR1 substrate: inactive; Nrf2 block: inconclusive; rTrxR1 inhibitor: inactive

Screening results: PubChem, National Center for Advancing Translational Sciences (NCATS)
